PI5P4Ka inh: blocks human PI5P4K alpha kinase activity. 330,000 compounds, 1.2% hits. max response, %. PI5P4Kalpha enzyme, ADP-Glo luminescence, 60 min; stronger effect = lower value; active = max response of -50% or lower; inconclusive = between -30% and -50%; inactive = -30% or higher; also: value at the top dose of about 77 µM; % is scaled to controls: 0 for no effect and ±100 for the full control effect
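Human PI5P4Kalpha with substrate in 0.038 M HEPES pH 7.4, 0.28 mM EGTA, 0.1% CHAPS, 5% DMSO; reaction started with 5 microM ATP (final), 60 min at room temperature. ADP formed read by ADP-Glo luminescence.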
Pol kappa inh: blocks human DNA polymerase kappa activity | Potency, µM (top dose mostly 107 µM), inactives show at the top dose activity, negative = inhibition, hits mostly inhibitors | 400,000 compounds, 0.53% hits | purified Pol kappa, fluorescent DNA synthesis assay, 10 min | Q9UBT6; also: potency is read from the fitted curve at half-maximal effect; % is scaled to controls: 0 for no effect and ±100 for the full control effect
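10 nM Pol kappa preincubated 15 min at room temperature with compounds, then reaction started with substrate at 50 nM final. Fluorescence read kinetically at 0 and 10 min; buffer-only wells served as negative control.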
POLB inh: inhibitors of human DNA polymerase beta; P06746; Pol beta primer extension/strand displacement, fluorescence kinetic; Potency, µM (top dose mostly 114 µM), for the others: at the highest dose activity change, negative = inhibition, usual class: inhibitors; 340,000 compounds, 1.3% hits; also: potency is read from the fitted curve at half-maximal effect; % is scaled to controls: 0 for no effect and ±100 for the full control effect
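Preincubation: enzyme (10 nM) with compound, 15 min, RT. Reaction: substrate added to 50 nM final. Reads: 0 and 10 min. Analysis: normalized, Hill fit.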
POLH inh: blocks human DNA polymerase eta activity; recombinant Pol eta, fluorescent DNA replication assay; Potency, µM (series often up to 114 µM), for the others: at the highest dose activity change, negative = inhibition, actives largely listed as inhibitors; 390,000 compounds, 1.2% hits; AID 588591; also: potency is read from the fitted curve at half-maximal effect; % is scaled to controls: 0 for no effect and ±100 for the full control effect
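Pol eta (10 nM) was preincubated with compounds for 15 min at room temperature, after which fluorescent replication substrate (50 nM final) was added to start the reaction. Fluorescence was read kinetically at 0 and 10 min.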
WRN inhibitor: blocks human WRN helicase; WRN helicase unwinding, fluorescent forked duplex, kinetic; 360,000 compounds, 0.46% hits; Potency, µM (highest dose often 114 µM), for inactives: at the highest dose activity change, negative = inhibition, hits mostly inhibitors; Q14191; also: potency is read from the fitted curve at half-maximal effect; % is scaled to controls: 0 for no effect and ±100 for the full control effect; nearly all actives have a fitted effect of over 55% in size
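Screening of the MLSMR collection measured strand separation of a quenched forked DNA duplex (100 nM) by 20 nM WRN with 2 mM ATP, all final. Compounds were preincubated with enzyme 15 min at room temperature.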
POLI inh: inhibitors of human DNA polymerase iota. Potency, µM (titrated, usually from 115 µM), for inactives: at the top dose activity, negative = inhibition, most hits filed as inhibitors. Pol iota fluorescent replication assay, 10 min. Q9UNA4. 390,000 compounds, 1% hits; also: potency is read from the fitted curve at half-maximal effect
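Pol iota at 10 nM preincubated 15 min with compounds at room temperature; reaction started with fluorescent substrate, 50 nM final. Fluorescence read kinetically at 0 and 10 min; buffer-only wells as negative control.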
* marks the source's active call; other numbers are inactive results; [ ] = remark or other dose. Hits are enriched below; roughly 2.8% of the tested compounds scored in any of these assays. Unless noted, calls follow the shape of the dose curve; as a rule, active = well fitted curve in the direction sought with a large enough effect; inconclusive = small, poorly fitted or top-dose-only effect, or another doubt; inactive = no such curve, though single readings can be large; an effect the other way counts as inactive or inconclusive.

What do the screens show for `COC(=O)c1ccc(-n2nnc(-c3nsc(NC(=O)c4ccc(Cl)cc4)n3)c2C)cc1`?
Pol kappa inh: -9%; POLB inh: 56µM*; POLH inh: -23%; POLI inh: inconclusive

What do the screens show for `COc1ccccc1NC(=O)Cn1nnc(-c2ccccc2NS(=O)(=O)c2ccccc2)n1`?
PI5P4Ka inh: 3; Pol kappa inh: -36%; POLB inh: 11%; POLH inh: -3%; WRN inhibitor: -13%; POLI inh: 89µM*

How did Cc1nn(C(=O)c2c(F)cccc2F)c(C)c1S(=O)(=O)N1CCCCCC1 do in these assays?
Pol kappa inh: -7%[60.1 µM]; POLB inh: 1%; POLH inh: -13%; POLI inh: 4%

How did Cc1ccc(S(=O)(=O)Nc2ccc3cc([N+](=O)[O-])ccc3c2[N+](=O)[O-])cc1 do in these assays?
PI5P4Ka inh: -27; Pol kappa inh: -5%; POLH inh: 79µM*; WRN inhibitor: -17%[11.6 µM]; POLI inh: inconclusive

What do the screens show for `O=C(Nc1ccc(Cl)cc1F)c1ccc(COc2c(F)c(F)c(F)c(F)c2F)o1`?
PI5P4Ka inh: -24; Pol kappa inh: -32%; POLB inh: 45µM*; POLH inh: 20µM*; WRN inhibitor: -17%; POLI inh: -15%

Results for Cc1ccc(S(=O)(=O)c2cn(Cc3ccccc3)c3cc(N4CCCC4)c(F)cc3c2=O)cc1 ?
Pol kappa inh: -8%; POLB inh: 41%; POLH inh: -16%; POLI inh: 6%

Results for COc1ccc(Cl)cc1NC(=O)Cn1ncc2c3ccccc3n(Cc3ccccc3)c2c1=O ?
Pol kappa inh: -4%; POLB inh: 7%; POLH inh: -6%; POLI inh: -12%

How did OCc1ccccc1SSc1ccccc1CO do in these assays?
PI5P4Ka inh: -19; Pol kappa inh: -6%; POLH inh: -4%; WRN inhibitor: 14µM*; POLI inh: inconclusive

What do the screens show for `COc1ccc(-c2nc(Cn3c(=O)cc(-c4ccccc4)c4c(C)nn(C)c43)c(C)o2)cc1OC`?
Pol kappa inh: 6%; POLB inh: 1%; POLH inh: -13%; POLI inh: -12%

What do the screens show for `CC(C)CC1NC(=S)N(C2CCCCC2)C1=O` (stereo not given)?
PI5P4Ka inh: -59*; Pol kappa inh: -9%; POLB inh: 12%; POLH inh: -19%; WRN inhibitor: inconclusive; POLI inh: -11%

What do the screens show for `CCOC(=O)c1cc2c(=O)n3ccccc3nc2n(Cc2ccco2)c1=NC(=O)c1cccnc1`?
PI5P4Ka inh: -16; Pol kappa inh: -38%; POLB inh: 18µM*; POLH inh: inconclusive; WRN inhibitor: inconclusive; POLI inh: inconclusive

Results for Cc1cccnc1NC(=O)CCc1nnc2ccc(NCc3ccco3)nn12 ?
PI5P4Ka inh: -13; Pol kappa inh: -28%; POLB inh: inconclusive; POLH inh: 45µM*; WRN inhibitor: -13%; POLI inh: inconclusive

Results for CCC(C)COC(c1ccccc1)(c1ccccc1)C(Oc1nc(C)cc(C)n1)C(=O)O (stereo not given) ?
PI5P4Ka inh: -2; Pol kappa inh: -16%; POLB inh: 0%; POLH inh: 9%; WRN inhibitor: 11%; POLI inh: 79µM*

How did O=C(CSCn1nnc2c(=O)[nH]c(Cc3ccc(F)cc3)nc21)Nc1ccccc1 do in these assays?
Pol kappa inh: 0%; POLB inh: 0%; POLH inh: -10%; POLI inh: 37%

How did CC(C)(C)C(=O)OCOP(=O)(OCOC(=O)C(C)(C)C)C(C)(Oc1ccc(O)cc1)P(=O)(OCOC(=O)C(C)(C)C)OCOC(=O)C(C)(C)C do in these assays?
Pol kappa inh: 35µM*

How did CCOc1ccc(-n2ccnc2SCC(=O)Nc2ccc(OC)cc2OC)cc1 do in these assays?
Pol kappa inh: -2%[60.1 µM]; POLB inh: -23%; POLH inh: -6%; POLI inh: 2%

How did COc1ccc(-c2cc3c(=O)n(CC(=O)Nc4cc(C)ccc4C)ccn3n2)cc1 do in these assays?
Pol kappa inh: -7%[60.1 µM]; POLB inh: 45µM*; POLI inh: 11%
